Assay outcomes: PubChem BioAssay, several laboratories
Mtb FBA inh: Mtb FBA enzyme inhibitors, primary screen, biochemical, fluorescence, strain H37Rv; Fructose-bisphosphate aldolase (Mycobacterium tuberculosis (strain ATCC 25618 / H37Rv)), …; purified M. tuberculosis FBA, fluorescence read-out; inhibition, % at 1 µM; 360,000 tested, 2.3% active; AID 588726, 2011; in the data active means inhibition above about 27%;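 further: 0% = vehicle and 100% = reference inhibitor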
GDH-TPI inh: GDH-TPI coupling enzyme inhibitors, primary screen, artefact control for M. tuberculosis FBA inhibitor project, biochemical, absorbance, full deck | GDH-TPI coupled enzyme counterscreen, NADH absorbance | inhibition, % at 4.8 µM | 360,000 tested, 1.2% active | AID 588335, 2011;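 further: 0% = DMSO wells and 100% = wells lacking the enzyme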
CCHF vOTU inh-1: CCHFV vOTU protease inhibitors, primary screen, biochemical, Pep-AMC substrate, fluorescence. 370,000 tested, 0.55% active. Crimean-Congo hemorrhagic fever virus L polyprotein viral ovarian tumor (vOTU) protease …. inhibition, % at 11.5 µM; further: 0% = vehicle wells with enzyme and 100% = no enzyme wells
RecA splice inh: Mtb RecA intein splicing inhibitors, primary screen, biochemical, fluorescence, HTS; inhibition, % (no concentration beside the values); Protein RecA (Mycobacterium tuberculosis (strain ATCC 25618 / H37Rv)), P9WHJ3; cell-free RecA intein splicing; 290,000 tested, 0.75% active; in the data active means inhibition above about 30%;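 further: 0% = vehicle wells and 100% = reference inhibitor control wells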
Target sequence (P9WHJ3 whole entry, looked up, canonical isoform): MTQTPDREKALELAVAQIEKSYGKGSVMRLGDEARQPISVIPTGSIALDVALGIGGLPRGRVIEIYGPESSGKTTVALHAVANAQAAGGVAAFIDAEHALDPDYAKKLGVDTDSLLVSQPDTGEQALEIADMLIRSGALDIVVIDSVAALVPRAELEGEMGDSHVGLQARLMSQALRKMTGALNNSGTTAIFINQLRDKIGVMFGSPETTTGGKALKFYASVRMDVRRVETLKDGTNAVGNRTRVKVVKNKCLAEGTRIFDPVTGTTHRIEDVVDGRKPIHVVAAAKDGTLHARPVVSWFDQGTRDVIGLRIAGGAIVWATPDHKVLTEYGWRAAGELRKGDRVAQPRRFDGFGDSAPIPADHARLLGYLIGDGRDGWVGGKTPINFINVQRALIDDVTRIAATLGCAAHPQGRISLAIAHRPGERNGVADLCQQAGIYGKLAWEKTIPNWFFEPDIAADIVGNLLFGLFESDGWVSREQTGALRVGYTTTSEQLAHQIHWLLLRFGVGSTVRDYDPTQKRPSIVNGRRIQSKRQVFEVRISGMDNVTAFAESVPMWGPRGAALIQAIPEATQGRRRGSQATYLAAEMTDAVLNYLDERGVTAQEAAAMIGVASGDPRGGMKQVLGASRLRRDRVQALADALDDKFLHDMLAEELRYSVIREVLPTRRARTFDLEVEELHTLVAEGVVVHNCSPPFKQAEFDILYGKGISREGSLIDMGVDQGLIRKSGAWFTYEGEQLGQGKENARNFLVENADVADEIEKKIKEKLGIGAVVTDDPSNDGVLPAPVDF
CCHF vOTU inh-2: CCHFV vOTU protease inhibitors, confirmation, biochemical, Pep-AMC substrate, fluorescence; 1,900 tested, 17% active; shares compounds with CCHF vOTU inh-1; inhibition, % at 11.5 µM; AID 686976, 2013; Recombinant CCHFV vOTU
* = called active by the depositor; · = not tested or not shown. Rows were chosen to be rich in hits. Some 4.2% of all compounds tested hit in one or more screens of this group. Unless noted, no stated cut-off is given here; in the data, active means inhibition above about 30%; inactive means the rest.

SMILES	Mtb FBA inh	GDH-TPI inh	CCHF vOTU inh-1	RecA splice inh	CCHF vOTU inh-2
O=C1Nc2ccc([N+](=O)[O-])cc2C1(O)N1CCCCCC1 (stereo not given)	-0.6	33.5*	30.3*	-0.4	-2.7
CCC(=O)N1CCN(c2ccc(NC(=S)NC(=O)c3cc4ccccc4o3)cc2)CC1	0.8	-0.3	33.6*	-0.5	-8.9
O=C(COC(=O)c1cc([N+](=O)[O-])ccc1N1CCOCC1)Nc1ccc(Cl)cn1	-5.5	10.3	11.1	4.7	·
CC1CCCC(NC(=O)COC(=O)COc2cccc(F)c2)C1C (stereo not given)	-0.5	-2.5	41.5*	·	-15.8
CCCCN(C(=O)CC1CCCCC1)c1c(N)n(CC(C)C)c(=O)[nH]c1=O	-0.7	2.7	31.6*	·	-27.0
CN1C(=O)c2cc(NC(=O)Nc3ccccc3)ccc2OC[C@H]2O[C@@H](CC(=O)NC3CCC3)CC[C@@H]21	·	·	-4.0	·	·
CC(OC(=O)CNC(=O)c1ccccc1)C(=O)Nc1ccc(S(=O)(=O)N2CCOCC2)cc1 (stereo not given)	4.8	7.6	4.8	·	·
CCc1nnc(NS(=O)(=O)c2ccc(Nc3ccc([N+](=O)[O-])c4nonc34)cc2)s1	-29.4	7.1	30.9*	29.9	5.5
Cc1ccc(N/C=C2/Sc3ccccc3NC2=O)cc1	-4.3	14.4	30.6*	-4.1	-8.8
CC(=O)Nc1cc(-c2ccsc2)cn2c(-c3ccc(F)cc3)cnc12	4.6	6.2	6.7	·	·
NS(=O)(=O)c1ccc(CNC(=O)c2ccncc2)cc1	2.3	-4.6	-2.6	-4.2	·
CCc1nc2ccc(C(=O)Nc3cccc(NS(C)(=O)=O)c3)cn2c1N(CC)CCOC	-3.5	4.5	1.5	·	·
Cc1ccc(N=Nc2c(N)nn(-c3ccccc3)c2N)cc1	-2.8	24.5	14.0	2.6	·
CC(C)c1ccc(NC(=O)CN(C)C2=NS(=O)(=O)c3ccccc32)cc1	-2.6	8.0	-0.1	·	·
C=C1c2nc3ccccc3n2C=C(c2ccc(C)cc2)N1c1ccccc1	14.3	20.6	34.7*	·	-2.3
CCOC(=O)C1(C)CCCCCN1C(=O)c1ccc(OC)c(C(F)(F)F)c1 (stereo not given)	-2.3	3.6	34.5*	·	-8.6
Nc1cc2c(cc1Br)[nH]c(=O)c1ccccc12	-1.6	11.5	100.5*	·	83.7*
CN1CCN(S(=O)(=O)c2cccc(C#N)c2)C(c2ccccc2)C1 (stereo not given)	0.9	10.3	-5.9	·	·
O=C(NCC1CCN(C(=O)C(=O)c2cc3ccccc3o2)CC1)c1cc(C(F)(F)F)cc(C(F)(F)F)c1	·	·	36.7*	·	-11.0
Cn1c(NCc2cccnc2)nc2cc(-c3cccc(C(=O)NCCO)c3)sc2c1=O	10.0	10.6	-3.5	·	·
CC1(OC(=O)C2CCCC2)C(=O)C=C2C=C(c3ccsc3)N(C(CO)CO)C=C2C1=O (stereo not given)	3.3	12.3	31.5*	-14.0	-1.6
Cc1cc(C)cc(OCC(=O)N2N=C(C(F)(F)F)CC2(O)C(C)(C)C)c1 (stereo not given)	0.8	6.8	30.0*	0.1	11.6
COc1ccccc1NC(=O)C(Sc1ccccc1)c1ccccc1 (stereo not given)	5.5	1.8	2.9	-1.5	·
COc1ccc(C(=O)OCCCN(C)C2CN(Cc3cn(Cc4ccccc4Cl)nn3)S(=O)(=O)C2)cc1OC (stereo not given)	·	·	6.0	·	·
CC(C)C[C@@H](COCc1ccc(Cl)cc1)N1CCN(C(=O)c2ccc(C(F)(F)F)cc2)CCC1=O	·	·	19.5	·	·
SMILES	Mtb FBA inh	GDH-TPI inh	CCHF vOTU inh-1	RecA splice inh	CCHF vOTU inh-2
C=CS(=O)(=O)N(Cc1ccc(Cl)c(Cl)c1)C[C@@H](O)CO	-1.0	0.9	·	·	·
O=C(OC12CCCN(C1)/C(=C/c1cccc(Cl)c1)C2)c1ccc(F)cc1 (stereo not given)	·	·	7.6	·	·
CCCCCCCCN1C(=O)[C@@H](CC(=O)N2CCN(C(=O)C3CC3)CC2)C[C@@]2(C(=O)OC)C1=C[C@H](C1CCCC1)O[C@@H]2C	·	·	33.0*	·	17.9
Cn1c(CC(=O)Nc2ccc(F)cc2)nnc1SCC(=O)Nc1nncs1	-0.4	9.8	-13.0	-0.4	·
O=C(c1ccc(C(F)(F)F)cc1)N1CCC(=O)N([C@H](COCc2ccc(C(F)(F)F)cc2)Cc2ccccc2)CC1	·	·	33.7*	·	6.7
Cc1cccc(NC2(C(=O)O)CCCC2)c1	5.1	16.1	4.7	·	·
CC1CCCC(NC(=O)COC(=O)c2ccc([N+](=O)[O-])s2)C1C (stereo not given)	-5.8	4.7	66.2*	·	61.3*
O=C(OC(C(=O)NCc1ccc(F)cc1)c1ccccc1)c1ccco1 (stereo not given)	1.7	7.5	6.0	3.1	·
O=C(Cn1cc(COC(=O)c2c3ccccc3cc3ccccc23)nn1)c1ccc(O)cc1	·	·	34.1*	·	-22.9
Cc1oc2c(cc(NS(=O)(=O)c3ccc(F)cc3)c3ccccc32)c1C(=O)O	-2.0	7.3	29.6*	-0.9	-9.8
COc1ccc(-n2[nH]c(C)cc2=O)cc1	1.1	1.4	33.5*	-1.8	-26.6
O=C(Nc1ccc(-c2nc3cccnc3s2)cc1)c1ccc(Br)o1	13.4	18.6	-9.5	-1.5	·
O=C(Nc1nccs1)C(F)(F)C(F)(F)C(F)(F)C(=O)Nc1nccs1	3.3	24.7	112.8*	0.9	-0.4
O=C(/C=C/c1ccc2c(c1)OCO2)N1CCN(c2ccccc2F)CC1	3.2	18.3	-8.3	3.2	·
O=c1[nH]c(C2CCCN(S(=O)(=O)Cc3ccccc3)C2)nc2c1nnn2Cc1cccc(Cl)c1 (stereo not given)	3.1	3.7	29.9*	-1.2	-4.9
COc1cc(CCc2ccccc2)c(C(=O)O)c(O)c1C/C=C(/C)CCC=C(C)C	3.0	5.5	35.7*	·	46.7*
CN1C(=O)[C@H]2[C@@H](/C=C/c3ccccc3)N3C(=O)CN(Cc4ccc(-c5ccccc5)cc4)C(=O)[C@@]3(Cc3ccccc3)[C@H]2C1=O	-0.8	4.4	-0.9	3.8	·
O=C(Nc1cc(Cl)ccc1F)C1=COCCO1	-0.1	5.8	0.6	-6.4	·
CC(C)(C)NC(=O)C1c2ccccc2OCC(=O)N1Cc1ccccn1 (stereo not given)	·	·	5.2	·	·
CCOC(=O)[C@]12CCC=C1N(Cc1ccc(Cl)cc1Cl)C(=O)[C@H](CC(=O)NCC1CCCCC1)C2	·	·	27.8	·	·
CN1CCN(C2=C(NS(=O)(=O)c3cccs3)C(=O)c3ccccc3C2=O)CC1	-3.2	12.3	20.7	8.0	·
COc1ccccc1Cn1c(-c2ccco2)nc2nc3ccccc3nc21	11.2	18.1	8.6	-2.9	·
Cc1ccc(S(=O)(=O)NN=C(c2ccccc2)c2cccs2)cc1	-3.1	14.7	32.2*	·	-2.6
